± gives the standard deviation of the averaged measurements.
Target: MurC (UniProt C4ZRI6)
Test: relative enzymatic activity vs untreated control (fraction); higher = less inhibition
Details: 100 µM; incubation time: 2 h at 37 C
Experimental: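 In vitro enzymatic inhibition assays (ProFoldin kits) for 12 purified essential E. coli enzymes or complexes, each treated with 218 active antibacterial compounds at 100 µM for 2 h at 37°C. Read-outs were fluorescence or absorbance (phosphate detection, dye binding), converted to activity via standard curves and expressed relative to untreated DMSO controls.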

Sequence of MurC (C4ZRI6 whole entry, looked up): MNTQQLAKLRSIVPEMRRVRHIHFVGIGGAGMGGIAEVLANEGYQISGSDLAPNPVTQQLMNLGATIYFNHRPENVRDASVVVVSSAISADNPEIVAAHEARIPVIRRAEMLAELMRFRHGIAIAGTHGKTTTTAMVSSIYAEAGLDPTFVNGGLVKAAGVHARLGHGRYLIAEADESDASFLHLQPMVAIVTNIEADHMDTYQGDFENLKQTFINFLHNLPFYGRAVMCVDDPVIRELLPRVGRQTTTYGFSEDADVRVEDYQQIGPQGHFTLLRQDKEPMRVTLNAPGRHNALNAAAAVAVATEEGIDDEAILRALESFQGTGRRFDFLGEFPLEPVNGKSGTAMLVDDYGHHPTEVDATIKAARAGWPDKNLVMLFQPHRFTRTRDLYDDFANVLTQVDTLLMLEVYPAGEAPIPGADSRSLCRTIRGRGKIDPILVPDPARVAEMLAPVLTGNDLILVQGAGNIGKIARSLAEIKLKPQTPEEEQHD

`C=C1c2cccc(O)c2C(=O)[C@@H]2C(=O)[C@]3(O)C(=O)[C@@H](C(N)=O)C(=O)[C@@H](N(C)C)[C@@H]3[C@@H](O)[C@H]12` and `C[C@H]1c2cccc(O)c2C(=O)C2=C(O)[C@]3(O)C(=O)[C@@H](C(N)=O)C(=O)[C@@H](N(C)C)[C@@H]3[C@@H](O)[C@@H]21` are within error of each other in relative enzymatic activity: 1.03 ± 0.034 for the first, 0.97 ± 0.064 for the second.

`CCN1CCN(C(=O)NC(C(=O)NC2C(=O)N3C2SC(C)(C)C3C(=O)[O-])c2ccccc2)C(=O)C1=O.[Na+]` (stereo not given) and `CC1(C)S[C@@H]2[C@H](NC(=O)[C@H](NC(=O)N3CCNC3=O)c3ccccc3)C(=O)N2[C@H]1C(=O)O` are within error of each other in relative enzymatic activity: 0.951 ± 0.086 for the first, 0.907 ± 0.097 for the second.

`CCn1cc(C(=O)O)c(=O)c2cc(F)c(N3CCNCC3)nc21` and `N[C@@H]1[C@H]2CN(c3nc4c(cc3F)c(=O)c(C(=O)O)cn4-c3ccc(F)cc3F)C[C@@H]12` are within error of each other in relative enzymatic activity: 0.948 ± 0.15 for the first, 0.885 ± 0.015 for the second.

`CC[C@@H](C)CCCCC(=O)N[C@@H](CCN)C(=O)N[C@H](C(=O)N[C@@H](CCN)C(=O)N[C@H]1CCNC(=O)[C@H]([C@@H](C)O)NC(=O)[C@H](CCN)NC(=O)[C@H](CCN)NC(=O)[C@H](CC(C)C)NC(=O)[C@@H](Cc2ccccc2)NC(=O)[C@@H](CCN)NC1=O)[C@@H](C)O` and `CCC1OC(=O)C(C)C(=O)C(C)C(OC2OC(C)CC(N(C)C)C2O)C(C)(OC)CC(C)C(=O)C(C)C2N(CCCCn3cnc(-c4cccnc4)c3)C(=O)OC12C` (stereo not given) are within error of each other in relative enzymatic activity: 1.03 ± 0.032 for the first, 0.741 ± 0.33 for the second.

`CO/N=C(\C(=O)N[C@@H]1C(=O)N2C(C(=O)O)=C(C)CS[C@H]12)c1csc(N)n1` and `CON=C(C(=O)NC1C(=O)N2C(C(=O)[O-])=C(COC(C)=O)CSC12)c1csc(N)n1.[Na+]` (stereo not given) are within error of each other in relative enzymatic activity: 0.884 ± 0.037 for the first, 0.961 ± 0.082 for the second.

Compared with `Oc1c(Cl)cc(Cl)c(Cl)c1Cc1c(O)c(Cl)cc(Cl)c1Cl`, `Cl.NC1CCN(c2c(F)cc3c(=O)c(C(=O)O)cn(C4CC4)c3c2Cl)C1` (stereo not given) is lower in relative enzymatic activity: 3.59 ± 0.79 for the first, 1.06 ± 0.063 for the second.

Compared with `CN(C)CCOC(c1ccccc1)c1ccccc1.Cn1c(=O)c2[nH]c(Cl)nc2n(C)c1=O`, `COC1=C(OC)C(=O)C(CCCCCCCCCC[P+](c2ccccc2)(c2ccccc2)c2ccccc2)=C(C)C1=O` is lower in relative enzymatic activity: 1.02 ± 0.026 for the first, 0.344 ± 0.24 for the second.

`CC1CCc2cc(F)cc3c(=O)c(C(=O)O)cn1c23` (stereo not given) and `CC1COc2c(C3(N)CC3)c(F)cc3c(=O)c(C(=O)O)cn1c23.CS(=O)(=O)O` (stereo not given) are within error of each other in relative enzymatic activity: 1.01 ± 0.053 for the first, 0.958 ± 0.027 for the second.

`CC1CN(c2c(F)c(F)c3c(=O)c(C(=O)O)cn(C4CC4)c3c2F)CC(C)N1` (stereo not given) and `CC1CN(c2c(F)c(N)c3c(=O)c(C(=O)O)cn(C4CC4)c3c2F)CC(C)N1` (stereo not given) are within error of each other in relative enzymatic activity: 0.891 ± 0.082 for the first, 0.989 ± 0.12 for the second.

`O=[N+]([O-])c1ccc(O)c2ncccc12` and `NC(=O)N/N=C/c1ccc([N+](=O)[O-])o1` are within error of each other in relative enzymatic activity: 1.046 ± 0.004 for the first, 1.08 ± 0.033 for the second.

`CN1CCN(c2c(F)cc3c(=O)c(C(=O)O)cn4c3c2SCC4)CC1` and `CN1CCN(c2c(F)cc3c(=O)c(C(=O)O)cn4c3c2OCN4C)CC1` are within error of each other in relative enzymatic activity: 0.895 ± 0.076 for the first, 0.954 ± 0.1 for the second.

Going from `NCC1OC(OC2C(N)CC(N)C(OC3OC(CO)C(O)C(N)C3O)C2O)C(N)C(O)C1O.O=S(=O)(O)O` (stereo not given) to `NCC1OC(OC2C(N)CC(N)C(OC3OC(CO)C(O)C(N)C3O)C2O)C(N)CC1O` (stereo not given), the relative enzymatic activity rises from 1.04 ± 0.018 to 1.11 ± 0.046.

`CC(=O)OCC1=C(C(=O)[O-])N2C(=O)C(NC(=O)Cc3cccs3)C2SC1.[Na+]` (stereo not given) and `Cc1nnc(SCC2=C(C(=O)[O-])N3C(=O)C(NC(=O)Cn4cnnn4)C3SC2)s1.[Na+]` (stereo not given) are within error of each other in relative enzymatic activity: 1.08 ± 0.043 for the first, 1.05 ± 0.11 for the second.

`CCOC(=O)CCC(=O)O[C@H]1[C@H](O[C@@H]2[C@@H](C)[C@H](O[C@H]3C[C@@](C)(OC)[C@@H](O)[C@H](C)O3)[C@@H](C)C(=O)O[C@H](CC)[C@@](C)(O)[C@H](O)[C@@H](C)C(=O)[C@H](C)C[C@@]2(C)O)O[C@H](C)C[C@@H]1N(C)C` and `CC[C@H]1OC(=O)C[C@@H](O)[C@H](C)[C@@H](O[C@@H]2O[C@H](C)C[C@H](N(C)C)[C@H]2O)[C@@H](CC=O)C[C@@H](C)C(=O)/C=C/[C@]2(C)O[C@H]2[C@@H]1C` are within error of each other in relative enzymatic activity: 1.05 ± 0.026 for the first, 1.02 ± 0.099 for the second.

Compared with `O=C(O)c1c(O)c2c([nH]c1=O)CCCC2`, `CN(C)c1ccc(O)c2c1C[C@H]1C[C@H]3[C@H](N(C)C)C(=O)[C@@H](C(N)=O)C(=O)[C@@]3(O)C(=O)[C@H]1C2=O` is higher in relative enzymatic activity: 0.602 ± 0.36 for the first, 1.11 ± 0.018 for the second.

`COC1=C(N)C(=O)c2nc(-c3nc(C(=O)O)c(C)c(-c4ccc(OC)c(OC)c4O)c3N)ccc2C1=O` and `CN(C)C1C(O)=C(C(N)=O)C(=O)C2(O)C(O)=C3C(=O)c4c(O)cccc4C(C)(O)C3CC12.Cl` (stereo not given) are within error of each other in relative enzymatic activity: 1.31 ± 0.37 for the first, 1.05 ± 0.039 for the second.

First: Cl.Cl.N=C(NCCCCCCNC(=N)NC(=N)Nc1ccc(Cl)cc1)NC(=N)Nc1ccc(Cl)cc1
Second: CCCCCCCCCCCCC[N+](C)(C)Cc1ccccc1
The relative enzymatic activity of the first is higher: 0.901 ± 0.04 for the first, 0.106 ± 0.027 for the second.

Going from `COC1C=COC2(C)Oc3c(C)c(O)c4c(O)c(c(C=NN5CCN(C)CC5)c(O)c4c3C2=O)NC(=O)C(C)=CC=CC(C)C(O)C(C)C(O)C(C)C(OC(C)=O)C1C` (stereo not given) to `CN(C)c1cc(CNCC(C)(C)C)c(O)c2c1C[C@H]1C[C@H]3[C@H](N(C)C)C(=O)[C@H](C(N)=O)C(=O)[C@@]3(O)C(=O)[C@@H]1C2=O`, the relative enzymatic activity rises from 0.282 ± 0.059 to 1.13 ± 0.062.

`CC1C(NC(=O)C(=NOC(C)(C)C(=O)O)c2csc(N)n2)C(=O)N1S(=O)(=O)O` (stereo not given) and `Cc1nnc(SCC2=C(C(=O)O)N3C(=O)[C@@H](NC(=O)Cn4cnnn4)[C@H]3SC2)s1` are within error of each other in relative enzymatic activity: 1.016 ± 0.0098 for the first, 0.988 ± 0.078 for the second.

Going from `CC(N)O.Cc1cc(CC(C)CC(C)(C)C)n(O)c(=O)c1` (stereo not given) to `COC(=O)N/N=C/c1c[n+]([O-])c2ccccc2[n+]1[O-]`, the relative enzymatic activity falls from 1.11 ± 0.024 to 1 ± 0.079.
